Screens (PubChem)
Rows were chosen to be rich in hits. Some 4.6% of all compounds tested hit in one or more screens of this group.
15-hLO inh: inhibitors of human 15-lipoxygenase (ALOX15); P16050; purified 15hLO-1, xylenol orange hydroperoxide absorbance; Potency, µM (highest dose often 57.1 µM), for inactives: at the top dose activity change, negative = inhibition, usual class: inhibitors; 1.4% of 74,000 active; AID 887; also: % is scaled to controls: 0 for no effect and ±100 for the full control effect; nearly all actives have a fitted effect of over 55% in size
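Inhibition is scored from a chromogenic endpoint. After 15 min enzyme-compound contact, arachidonic acid (50 uM final) reacts 6 min with 40 nM 15hLO-1 at room temperature, then Fe-XO reagent is added for 30 min and absorbance ratio recorded.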
Hsp90 Hop PPI: changes Hsp90-Hop TPR2A binding signal, up or down | AlphaScreen TPR2A-His6 binding biotin-Hsp90 C-terminal peptide | Potency, µM (titrated, usually from 57 µM), without a hit: top-dose activity change, negative = inhibition | 0.44% of 71,000 active; active = well fitted curve in either direction with a large enough effect; inconclusive = small, poorly fitted or top-dose-only effect, or another doubt; also: % is scaled to controls: 0 for no effect and ±100 for the full control effect
Tau filament bind: tau filament binding | 2% of 71,000 active | AID 596 | Potency, µM (series often up to 57.1 µM), without a hit: at the top dose activity change, negative = inhibition | P10636 | recombinant tau filaments, thioflavin S fluorescence, 15 h; filaments grown with octadecylsulfate alongside compound;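 also: % is scaled to controls: 0 for no effect and ±100 for the full control effect; actives lower thioflavin S fluorescence by blocking filaments or displacing dye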
Target sequence (P10636 whole entry, looked up): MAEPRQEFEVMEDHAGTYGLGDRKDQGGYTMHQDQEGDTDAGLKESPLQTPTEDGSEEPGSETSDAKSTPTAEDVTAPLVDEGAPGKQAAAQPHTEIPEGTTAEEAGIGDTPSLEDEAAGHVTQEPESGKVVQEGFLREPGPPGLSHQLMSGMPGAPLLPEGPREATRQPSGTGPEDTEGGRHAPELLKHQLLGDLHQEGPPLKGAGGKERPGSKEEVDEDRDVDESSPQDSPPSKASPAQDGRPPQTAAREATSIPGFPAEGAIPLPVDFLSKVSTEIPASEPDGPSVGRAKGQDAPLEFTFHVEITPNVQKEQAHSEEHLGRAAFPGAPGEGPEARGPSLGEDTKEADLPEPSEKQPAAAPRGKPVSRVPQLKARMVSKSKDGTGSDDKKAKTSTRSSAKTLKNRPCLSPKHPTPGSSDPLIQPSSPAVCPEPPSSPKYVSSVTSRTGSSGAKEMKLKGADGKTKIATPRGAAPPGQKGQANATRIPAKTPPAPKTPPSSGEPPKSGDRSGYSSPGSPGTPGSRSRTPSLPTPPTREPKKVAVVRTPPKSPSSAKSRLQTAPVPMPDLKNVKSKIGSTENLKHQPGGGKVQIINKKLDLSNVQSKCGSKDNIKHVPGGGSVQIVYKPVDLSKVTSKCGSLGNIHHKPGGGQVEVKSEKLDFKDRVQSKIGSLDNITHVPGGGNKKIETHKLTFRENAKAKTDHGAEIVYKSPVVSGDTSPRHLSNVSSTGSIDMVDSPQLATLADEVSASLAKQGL
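Assay mix: 1 uM His-tagged tau, 30 uM sodium octadecylsulfate, thioflavine S dye in HEPES/NaCl/DTT buffer. Compound is added prior to the inducer. Fluorescence after 15 h at 37 C.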
USP2a inh: blocks human ubiquitin-specific protease USP2a; 0.1% of 60,000 active; AID 927; USP2a enzymatic assay, qHTS inhibition; O75604; Potency, µM (top dose mostly 38.3 µM), without a hit: at the top dose activity change, negative = inhibition, actives largely listed as inhibitors; also: nearly all actives have a fitted effect of over 60% in size
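20 nM USP2 core + cpd, 30 min RT; add 20 nM Ub-PLA2/20 uM NBD C6-HPC; read Ex460/Em535 at 0 h and 2.5 h. Normalized to NEM; qHTS curve fit/classification.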
GBA activity: modulators of human glucocerebrosidase; P04062; purified enzyme, resorufin glucoside fluorescence (screen aimed at inhibitors), 20 min; Potency, µM; 1.1% of 48,000 active; AID 360; in the data active = potency below about 15 µM; inconclusive = mostly about 16 µM to 33 µM;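 also: the screen sought inhibitors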
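Wild-type enzyme at 0.2 nM final in 50mM citric acid/KH2PO4, 10mM sodium taurocholate, 0.01% tween-20, pH 5.9, with resorufin beta-D-glucopyranoside at 30 uM final. Compounds titrated, 20 min at RT, red fluorescence read; AC50 from titration.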
PK Bst: modulators of Bacillus stearothermophilus pyruvate kinase. purified pyruvate kinase, luminescence ATP production; ribose 5-phosphate activator present at AC10. 1.2% of 51,000 active. Potency, µM. AID 361; in the data active = potency below about 11 µM; inconclusive = mostly about 12 µM to 25 µM;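 the screen sought inhibitors and activators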;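 also: scaled between full activation by ribose 5 phosphate and full inhibition by luteolin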
Numbers without * were called inactive; i = inactive; ? = inconclusive; nt = no result shown; ! = a repeat was not active; [ ] = dose if it differs, or a comment. Unless noted, calls follow the shape of the dose curve; as a rule, active = well fitted curve in the direction sought with a large enough effect; inconclusive = small, poorly fitted or top-dose-only effect, or another doubt; inactive = no such curve, though single readings can be large; an effect the other way counts as inactive or inconclusive. Potency is read from the fitted curve at half-maximal effect.

SMILES	15-hLO inh	Hsp90 Hop PPI	Tau filament bind	USP2a inh	GBA activity	PK Bst
COc1ccccc1CN(Cc1cc2cc(C)ccc2[nH]c1=O)Cc1nnnn1CC1CCCO1 (stereo unspecified)	?	-2.8%	22.6%	33.8%	>76.9	>57
c1coc(-c2nc3nc4ccccc4nc3n2CC2CCCO2)c1 (stereo unspecified)	?	-16.8%	-6.9%	33.7%	>76.9	>57
COc1ccc(NS(=O)(=O)c2cccc3cccnc23)cc1	-9.3%	-4.4%	-11.9%	-1.0%	>76.9	2.61*
COc1cc(NC(=O)CN2c3cccc4cccc(c34)S2(=O)=O)cc(OC)c1OC	-7.4%	-5.2%	0.7%	35.4%	>76.9	0.808*
COc1ccc2c(c1)N(CC[C@H]1CCCCN1C)c1ccccc1S2	6.7%[11.4 µM]	-8.4%[11 µM]	2.51µM*	nt	nt	nt
CCOc1ccccc1N1CCN(S(=O)(=O)c2ccc3c4c(cccc24)C(=O)N3)CC1	-24.4%	-23.3%	15.8µM*	25.4%	nt	>57
Cc1ccc(-n2nc3ccc(N)cc3n2)cc1	-19.3%	-2.6%	12.6µM*	nt	nt	nt
NS(=O)(=O)c1ccc(N=Nc2ccc[nH]c2=O)cc1	3.16µM*	-4.0%[11 µM]	-0.2%[11.4 µM]	nt	nt	nt
O=C(c1cnc(N2CCN(c3ncccn3)CC2)c2ccccc12)N1CCN(c2ncccn2)CC1	-0.8%	?	2.4%	30.5%	>76.9	>57
O=C1CC(C(=O)Nc2ccccc2)C2(CCCC2)O1 (stereo unspecified)	5.8%	1.4%	-5.9%	2.1%	>76.9	>57
CC(=O)c1sc2nc(-c3cccs3)cc(C(F)(F)F)c2c1N	-29.4%	27.8%	127.1%	26.1%	13.5*	>57
c1ccc2c(c1)CCN(c1nc3cc4c(cc3s1)OCCO4)C2	3.98µM*	-10.1%	-6.7%	?	>76.9	0.439*
CCCC1C(C(=O)OCC)=C(C)NC(C)=C1C(=O)OCC	-2.7%	nt	nt	nt	nt	nt
Cc1nn(CC(=O)Nc2ccccc2)c(=O)c2ccccc12	-2.6%	-1.7%	5.1%	6.6%	>76.9	>57
CNc1nnc(CSc2nc3ccccc3s2)s1	-3.5%	-2.0%	8.5%	-1.5%	>76.9	?
O=C(CN1CCN(S(=O)(=O)c2ccc(Cl)cc2)CC1)Nc1ccc2c(c1)OCCO2	-0.1%	-2.2%	11.1%	35.8%	>76.9	i
Fc1ccc(-c2nnc(-c3ccc(Cl)cc3)o2)cc1	-0.9%	3.5%	73.4%	-3.6%	nt	nt
CCCCNc1nc(C)nc2c1nc(-c1ccccc1)n2CCN1CCCCC1	12.6µM*	-7.4%	58.8%	nt	nt	nt
COCCn1nnnc1CN(Cc1cc2cc(OC)c(OC)cc2[nH]c1=O)C1CCCC1	?	-4.2%	i	58.9%	>76.9	>57
Nc1ccc(-c2cc(N)n(-c3ccccc3)n2)cc1	-7.2%	-11.2%	?	11.0%	>76.9	>57
O=C(CCn1cnc2ccccc2c1=O)Nc1ccc2c(c1)OCCO2	5.8%	-0.8%	9.6%	-6.9%	nt	>57
Clc1ccc(-c2nnc(NC3=NCCCCC3)o2)cc1	5.8%	-4.0%	19.1%	5.7%	>76.9	6.41*
CCOC(=O)C1=C(C)NC(C)=C(C(=O)OCC)C1	10µM*	2.3%	-3.8%	9.3%	>76.9	>57
Cn1nc(C(=O)Nc2ccc(S(=O)(=O)N3CCCCC3)cc2)ccc1=O	7.2%	-3.0%	-2.2%	13.8%	>76.9	>57
CC(C)(C)C1CCC2(CC1)C(C#N)=C(SCC(=O)NC1CCCCC1)NC(=O)C2C#N (stereo unspecified)	-10.0%	-5.4%	12.6µM*	33.5%	?	>57
SMILES	15-hLO inh	Hsp90 Hop PPI	Tau filament bind	USP2a inh	GBA activity	PK Bst
Cn1cnc2nc3n(c2c1=O)CCC3	2.9%	?	-3.2%	5.6%	nt	nt
CCNc1ncc2nc(-c3ccc(OC)cc3)c(=O)n(C)c2n1	-21.7%	10.1%	128.7%	103.2%	nt	nt
CCc1nnc(NC(=O)c2ccc(-c3cccc(C(F)(F)F)c3)o2)s1	-1.2%	-1.4%	128.9%	5.5%	1.84*	>57
CCCn1c(=N)c(C(=O)NCc2ccc3c(c2)OCO3)cc2c(=O)n3cccc(C)c3nc21	-13.3%	-1.8%	1.58µM*	26.6%	>76.9	nt
CCOC(=O)c1[nH]cc(-c2ccccc2)c1N1CCOCC1	25.1µM*	-4.4%	-5.1%	2.6%	>76.9	>57
CCc1ccc(NC(=O)C2CC(=O)N=C(N)S2)cc1 (stereo unspecified)	15.8%	-4.0%	-5.6%	4.0%	?	>57
CCC(C)n1c(-c2cccs2)nc2nc3ccccc3nc21 (stereo unspecified)	-12.2%	11.1%	12.6µM*	-12.1%	>76.9	>57
C=CCn1c(-c2ccc(OC)c(OC)c2)cs/c1=N\c1ccccn1	-13.9%	-28.0%	-10.1%	-6.9%	>76.9	6.93*
CC(CN(C)C)CN1c2ccccc2Sc2ccccc21 (stereo unspecified)	-4.9%	nt	nt	-8.2%	nt	nt
C=CCN1C(=O)CS/C1=N/c1nccs1	9.0%	-1.1%	-3.8%	-6.6%	>76.9	>57
CN(C)S(=O)(=O)c1ccc(NC(=O)c2ccccn2)cc1	3.6%	-2.0%	1.0%	-0.7%	>76.9	nt
CCOc1ccccc1N1CCN(Cc2cccc(OC)c2OC)CC1	-18.2%	nt	nt	nt	nt	nt
Nc1nnc(SCc2ccc(F)cc2Cl)s1	?	-18.0%	20µM*	7.2%	>76.9	>57
COc1cc(C2NC(=O)NC(c3ccccc3)=C2C(C)=O)ccc1OCC(=O)O (stereo unspecified)	7.94µM*	18.2%	47.1%	42.4%	>76.9	i
O=C1C2C3CCCC3=C3CCCC3C2C(=O)N1c1ccccc1 (stereo unspecified)	20µM*	3.4%	1.2%	5.4%	nt	nt
CCN(CC)c1ccc(C2CC(=O)NC3=C2C(=O)CC(C)(C)C3)cc1 (stereo unspecified)	?	-7.2%	-15.0%	9.8%	>76.9	>57
COc1ccccc1OCc1nc(C#N)c(N2CCC(C(N)=O)CC2)o1	1.8%	-2.6%	-4.2%	4.3%	>76.9	>57
COc1cccc(C(=O)NC2CC3CCCC(C2)N3CC(=O)Nc2ccc(N(C)C)cc2)c1 (stereo unspecified)	-9.3%	?	12.6µM*	20.6%	>76.9	>57
CCOC(=O)C1CCCN(Cc2cc(OC)c(O)c(OC)c2)C1 (stereo unspecified)	1.3%	nt	nt	nt	nt	nt
CCC(C)C(NCc1cccc(C)c1)C(=O)O (stereo unspecified)	1.1%	-2.9%	-6.1%	-6.1%	>76.9	>57
COc1cccc(-c2cn3nc4c(nc3n2)CCCC4)c1	-7.5%	1.5%	113.5%	41.6%	>76.9	4.55*
Cc1cc(=O)oc2ccc(OC(=O)c3cccc(S(=O)(=O)N4CCOCC4)c3)cc12	-1.2%	-0.7%	5.1%	20.4%	>76.9	>57
OC(COc1ccc(Cl)c2ccccc12)CN1CCN(c2ccccn2)CC1 (stereo unspecified)	?	-6.3%	37.7%	-11.0%	i	i
Cc1cccc(N(C)S(=O)(=O)c2ccc3[nH]c(=O)c(=O)[nH]c3c2)c1	-0.6%	2.2%	16.7%	7.7%	10.9*	nt
CCn1c(C)nc2cc(C(=O)OCCC(F)(F)F)ccc21	7.2%	0.0%	10.4%	0.3%	10.7*	>57
C[C@@]12C[C@H](O)[C@@H]3[C@H](CCC4=CC(=O)CC[C@]43C)[C@H]1CC[C@@H]2c1csc(-c2ccccc2)n1	14.3%[11.4 µM]	-3.2%[11 µM]	33.7%[11.4 µM]	nt	nt	nt
CC(C)[C@@H](CC(=O)N[C@@H]1CCNC[C@H]1C(=O)N[C@H](CC(=O)N[C@@H](CCC(=O)O)CC(=O)O)Cc1c[nH]c2ccccc12)NC(=O)C[C@H](CO)NC(=O)[C@@H]1CNCC[C@H]1N	nt	31.6µM*	?	nt	nt	nt
